Measured values as given in PubChem BioAssay (NCI).
Compounds without any hit were thinned out: in the full panel of roughly 83,000, 20% have a hit.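 Percent growth is the endpoint: 0 to 100 indicates growth inhibition (40 means 60% inhibition), 0 means no net growth, and negative values indicate cell death.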 Unmarked numbers belong to inactive results. Activity calls are given as the source filed them. How the source made its calls: active means growth percent below 10; inactive means the rest.

Experiments:
Test in all cases: NCI-60 one-dose screen, 48 h (100 = growth as untreated, 0 = no growth, -100 = all killed)
Conditions in all cases: 10 µM unless noted
T-47D breast = system: T-47D breast
BT-549 breast = system: BT-549 breast
MDA-MB-435 melanoma = system: MDA-MB-435 melanoma
MCF7 breast = system: MCF7 breast
HCT-116 colon = system: HCT-116 colon
HCC-2998 colon = system: HCC-2998 colon
KM12 colon = system: KM12 colon
SW-620 colon = system: SW-620 colon

c1cc2nc(-c3cn[nH]c3)c3c(c2cc1-c1cn[nH]c1)C1CCC3C1 (centres undefined)
growth (T-47D breast): 37.6%
growth (BT-549 breast): 62%
growth (MDA-MB-435 melanoma): 75.3%
growth (MCF7 breast): 49.2%
growth (HCT-116 colon): 61.5%
growth (HCC-2998 colon): 84.5%
growth (KM12 colon): 37.8%

Cn1cc(-c2cc3ncnc(Nc4ccc(CC(=O)Nc5cc(C(C)(C)C)on5)cc4)c3s2)cn1
growth (T-47D breast): 30.7%
growth (BT-549 breast): 52.5%
growth (MDA-MB-435 melanoma): 40.7%
growth (MCF7 breast): 41.5%
growth (HCT-116 colon): 21.8%
growth (HCC-2998 colon): 99.1%
growth (KM12 colon): 19.1%

Cc1ccc(-c2cnc3sc(C(=O)NCCc4ccccc4)c(C)n23)cc1
growth (T-47D breast): 70%
growth (BT-549 breast): 79.5%
growth (SW-620 colon): 91.9%
growth (MCF7 breast): 83.2%
growth (HCT-116 colon): 95.6%
growth (HCC-2998 colon): 96.9%

CC(C)OC(=O)Nc1ccc(-c2nc(-c3cccc(OCCN4CCOCC4)c3)c(-c3ccnc(Br)c3)[nH]2)cc1
growth (T-47D breast): 31.2%
growth (BT-549 breast): 42.1%
growth (SW-620 colon): 19.9%
growth (MCF7 breast): -9.12% (active)
growth (HCT-116 colon): 22.3%
growth (HCC-2998 colon): 29.4%
growth (KM12 colon): 10.4%

CCCCn1c(-c2ccc(C(=O)O/N=C(\N)c3ccc(OC)cc3)cc2)nc(-c2ccccc2)c1-c1ccccc1
growth (T-47D breast): -31.8% (active)
growth (BT-549 breast): 11.7%
growth (SW-620 colon): 5.52% (active)
growth (MCF7 breast): -24.7% (active)
growth (HCT-116 colon): -33.6% (active)
growth (HCC-2998 colon): 1.5% (active)
growth (KM12 colon): 9.02% (active)

O=C1/C(=C/c2ccccc2[N+](=O)[O-])Oc2ccc(O)c(O)c21
growth (T-47D breast): 39.8%
growth (BT-549 breast): 52.9%
growth (SW-620 colon): 28.5%
growth (MCF7 breast): 21.2%
growth (HCT-116 colon): 21.6%
growth (HCC-2998 colon): 57.9%
growth (KM12 colon): 37.5%

Cc1cccc2c3c(sc12)C(c1ccc(Cl)cc1)C(C#N)=C(N)O3 (centres undefined)
growth (T-47D breast): 45.9%
growth (BT-549 breast): 17.9%
growth (SW-620 colon): 26.9%
growth (MCF7 breast): 9.7% (active)
growth (HCT-116 colon): 14.2%
growth (HCC-2998 colon): 18.3%
growth (KM12 colon): 9.62% (active)

CCOC(=O)Nc1ccc(-c2nc(-c3cccc(OCCN4CCOCC4)c3)c(-c3ccnc(Br)c3)[nH]2)cc1
growth (T-47D breast): 35.6%
growth (BT-549 breast): 56.4%
growth (SW-620 colon): 42.6%
growth (MCF7 breast): 11.6%
growth (HCT-116 colon): 30.9%
growth (HCC-2998 colon): 38.5%
growth (KM12 colon): 20.2%

COc1cccc(-c2nc(-c3ccc(NC(=O)OC(C)C)cc3)[nH]c2-c2ccnc(Br)c2)c1
growth (T-47D breast): 6.55% (active)
growth (BT-549 breast): 48%
growth (SW-620 colon): 34.2%
growth (MCF7 breast): 10.5%
growth (HCT-116 colon): 13.2%
growth (HCC-2998 colon): 39.5%
growth (KM12 colon): 17%

Cc1cccc(NC2=C(Cl)C(=O)c3nc(C)ccc3C2=O)c1
growth (T-47D breast): -50.2% (active)
growth (BT-549 breast): 3.34% (active)
growth (SW-620 colon): -13.7% (active)
growth (MCF7 breast): -57.8% (active)
growth (HCT-116 colon): -47.6% (active)
growth (HCC-2998 colon): 3.47% (active)
growth (KM12 colon): 33.5%

CCOC(=O)C1=C(N)Oc2c(sc3c(C)cccc23)C1c1ccc(F)cc1 (centres undefined)
growth (T-47D breast): 28%
growth (BT-549 breast): 18.1%
growth (SW-620 colon): 22.4%
growth (MCF7 breast): 7.39% (active)
growth (HCT-116 colon): 9.01% (active)
growth (HCC-2998 colon): 9.19% (active)
growth (KM12 colon): 9.22% (active)

CCc1cccc2c1S/C(=C/c1ccc(Cl)cc1)C2=O
growth (T-47D breast): 68.2%
growth (BT-549 breast): 112%
growth (MCF7 breast): 52.1%
growth (HCT-116 colon): 91.8%
growth (HCC-2998 colon): 110%
growth (KM12 colon): 98.2%

CCOC(=O)C1=C(N)Oc2c(sc3c(C)cccc23)C1c1ccc(Cl)cc1 (centres undefined)
growth (T-47D breast): 17.6%
growth (BT-549 breast): 65.7%
growth (SW-620 colon): 23.7%
growth (MCF7 breast): 8.74% (active)
growth (HCT-116 colon): 23.9%
growth (HCC-2998 colon): 49.3%
growth (KM12 colon): 15.3%

COc1cccc(-c2nc(-c3ccc(NS(=O)(=O)c4ccccc4)cc3)[nH]c2-c2ccnc(Br)c2)c1
growth (T-47D breast): 14.2%
growth (BT-549 breast): 51.3%
growth (SW-620 colon): 34.3%
growth (MCF7 breast): 9.68% (active)
growth (HCT-116 colon): 17%
growth (HCC-2998 colon): 21.8%
growth (KM12 colon): 8.67% (active)

CCC(=O)Nc1ccc(-c2nc(-c3cccc(OC)c3)c(-c3ccnc(Br)c3)[nH]2)cc1
growth (T-47D breast): 28.4%
growth (BT-549 breast): 77.4%
growth (SW-620 colon): 80.4%
growth (MCF7 breast): 25.5%
growth (HCT-116 colon): 63.7%
growth (HCC-2998 colon): 69%
growth (KM12 colon): 43.2%

Cc1c(C(=O)NCCCc2ccccc2)sc2ncc(-c3ccc(Br)cc3)n12
growth (T-47D breast): 103%
growth (BT-549 breast): 110%
growth (SW-620 colon): 105%
growth (MCF7 breast): 94.3%
growth (HCT-116 colon): 104%
growth (HCC-2998 colon): 110%
growth (KM12 colon): 100%

COc1cccc(-c2nc(-c3ccc(NC(=O)c4ccccc4)cc3)[nH]c2-c2ccnc(Br)c2)c1
growth (T-47D breast): 14.7%
growth (BT-549 breast): 47.1%
growth (SW-620 colon): 30.8%
growth (MCF7 breast): 14.7%
growth (HCT-116 colon): 30.7%
growth (HCC-2998 colon): 31.1%
growth (KM12 colon): 20%

COc1ccc(-c2cc(-c3ccc(Cl)cc3)c(C#N)c(=O)n2CCCCCC(=O)Nc2ccccc2N)cc1
growth (T-47D breast): 18.6%
growth (BT-549 breast): 58.4%
growth (SW-620 colon): 42.4%
growth (MCF7 breast): 31%
growth (HCT-116 colon): 22.5%
growth (HCC-2998 colon): 82.8%
growth (KM12 colon): 40.4%
